# Screening data from PubChem.
# Sampled rows, rich in hits. Any-hit rate of the full collection: about 19%.
# DT40 TDP1 no CPT = qHTS for Inhibitors of human tyrosyl-DNA phosphodiesterase 1 (TDP1): qHTS in cells in absence of CPT | AID 686978, 2013 | 420,000 compounds, 15% hits | DT40 Tdp1-/- hTDP1 cells, no CPT, ATP luminescence, 48 h | Potency, µM (titrated, usually from 46.2 µM), inactives show top-dose activity change, negative = growth inhibition, most hits filed as inhibitors; note: potency is the fitted concentration of half-maximal effect; nearly all actives have a fitted effect of over 55% in size
#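 Growth of hTDP1-complemented DT40 Tdp1-knockout cells is measured by ATP luminescence after at least 48 hr compound exposure at 37 °C, with DMSO substituting for the 20 nM CPT used in the parallel screen.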
# HT1080-NT tox = kills 2HG-producing HT-1080-NT fibrosarcoma cells | HT-1080-NT fibrosarcoma viability, CellTiter-Glo ATP luminescence, 48 h | Potency, µM (series often up to 46.1 µM), inactives show top-dose activity, negative = less viability, most hits filed as cytotoxic | 360,000 compounds, 1.6% hits;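 note: NT is the 2HG producing partner of a matched IDH1 knockdown line; potency is the fitted concentration of half-maximal effect; 0% = DMSO-treated cells and -100% = media-only wells without cells; nearly all actives have a fitted effect of over 55% in size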
#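 750 cells/well, RPMI + 5% FBS; 2 h settle, compound pin-transfer, 48 h at 37 degrees C. CellTiter-Glo 10 min RT, luminescence. Normalized to DMSO and media-only wells.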
# HT1080 IDH1KD tx = toxicity to HT-1080 IDH1 knockdown cells (counter line). AID 686971. 360,000 compounds, 2% hits. HT-1080 IDH1 knockdown viability, ATP luminescence, 48 h. Potency, µM (titrated, usually from 46.1 µM), without a hit: top-dose activity, negative = toxicity, actives largely listed as cytotoxic;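 note: potency is the fitted concentration of half-maximal effect; 0% = DMSO wells and -100% = cell-free medium wells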
#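 Cytotoxicity counter-line: IDH1KD HT-1080, 48 h, CellTiter-Glo. Curves classed by r2, magnitude and activity.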
# uPA surface inh = blocks generation of uPA at the cell surface | 330,000 compounds, 0.31% hits | cell surface uPA generation assay, qHTS | Potency, µM (series often up to 38.3 µM), for inactives: at the highest dose activity change, negative = inhibition, most hits filed as inhibitors; active = well fitted inhibition curve with a large enough effect; inconclusive = small, poorly fitted or top-dose-only effect; inactive = no such curve, though single readings can be large or run the other way; tested in mouse RAW 264.7 cells; note: potency is the fitted concentration of half-maximal effect; nearly all actives have a fitted effect of over 55% in size
# TDP1 cell CPT = growth inhibition of DT40 Tdp1-/-;hTDP1 cells with camptothecin (screen for TDP1 inhibitors) | Potency, µM (series often up to 46.2 µM), without a hit: top-dose activity change, negative = growth inhibition, actives largely listed as inhibitors | 420,000 compounds, 12% hits | chicken DT40 Tdp1-/-;hTDP1 cells + 20 nM CPT, ATP luminescence, 48 h; note: potency is the fitted concentration of half-maximal effect; nearly all actives have a fitted effect of over 55% in size
#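 Chicken DT40 Tdp1-/- cells complemented with human TDP1, 400 cells/well, exposed to compounds plus 20 nM camptothecin for at least 48 h at 37 C; viability read as ATP content by CellTiter-Glo luminescence.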
# IL1B secr inh = inflammasome signaling inhibition, IL-1 beta readout; THP-1 LPS/ATP IL-1B secretion, AlphaLISA, 16 h; stronger effect = lower value; activity change, % at 57.5 µM; 360,000 compounds, 4.7% hits; AID 743279; in the data active = activity change below about -50%; inconclusive = mostly about -30% to -49%
#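 Secreted IL-1B measured by AlphaLISA bead assay after 16 h compound exposure of THP-1 cells; compounds (final up to 57.5 uM) added 1 h before LPS (250 ng/mL) and ATP (1.25 mM) stimulation; lower signal means less secretion.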
# Starred values were filed as active, the others as inactive; i = inactive; u = inconclusive; x = no result given; [ ] = remark or other dose. Unless noted, calls come from the whole dose curve; as a rule, active = well fitted curve in the direction sought with a large enough effect; inconclusive = small, poorly fitted or top-dose-only effect, or another doubt; inactive = no such curve, though single readings can be large; an effect the other way counts as inactive or inconclusive. Unless noted, % is set by controls: 0 for no effect and ±100 for the full control effect.
SMILES,DT40 TDP1 no CPT,HT1080-NT tox,HT1080 IDH1KD tx,uPA surface inh,TDP1 cell CPT,IL1B secr inh
COc1cccc(CNC(=O)Cc2csc(NC(=O)Nc3ccccc3OC)n2)c1,20.6µM*,3.9%,6.7%,7.4%,u,-13.6
Oc1ccc(-c2nc3ccccc3nc2-c2ccccc2)cc1,u,-24.3%,-25.9%,3.5%,u,-64.7*
COc1ccc(CN2C(=O)C(CC(=O)NCCc3ccccn3)CC(C(=O)N3CCCCCC3)=C2C)cc1 (stereo not given),9.1%,-12.3%,-6.4%,x,8.0%,x
CCOc1ccc(C(=O)c2cn(CC(=O)Nc3ccc(OC)cc3)c3cc4c(cc3c2=O)OCO4)cc1,-27.3%,x,x,x,u,x
COc1ccccc1NC(=O)C1CCN(S(=O)(=O)c2ccc3c(c2)oc(=O)n3C)CC1,u,x,x,x,-14.9%,x
COCCc1nn2c(=O)cc(COC(=O)c3ccc4c(c3)OCO4)nc2s1,-13.8%,x,x,x,-1.9%,x
Cc1c(C)n(CCc2ccccc2)c2ncnc(NCCCO)c12,u,-2.8%,-0.1%,-12.0%,u,25.8
C=CCN(CC=C)C(=S)NC(=O)c1ccc([N+](=O)[O-])cc1,3.66µM*,-9.6%,-8.9%,-1.5%,5.8µM*,4.6
Cc1ccc(S(=O)(=O)NC(=O)C2(C)CCN2C(=O)C2CC2)cc1 (stereo not given),7.4%,20.4%,14.7%,x,6.4%,8.3
Cc1cc(C)c2c(c1)/C(=c1/sc3n(c1=O)CN(c1ccccc1)CN=3)C(=O)N2,16.4µM*,0.1%,u,18.2%,10.3µM*,-9.0
CCN(Cc1ccccc1)C(=O)CN(c1ccc(OC)cc1)S(=O)(=O)c1c(C)nn(C)c1C,u,x,x,x,3.9%,x
Oc1ccc(N2CCN(c3ncnc4sc5c(c34)CCC5)CC2)cc1,13µM*,-23.6%,u,-8.3%,23.1µM*,-27.5
Cc1cccc(CS(=O)(=O)c2ncc(Cl)c(C(=O)Nc3c(C)cccc3C)n2)c1,4.11µM*,u,14.6µM*,u,3.66µM*,-65.6*
O=S(=O)(c1cnc(Cl)c(Br)c1)N1CCN(c2ncccn2)CC1,18.2%,0.8%,-1.9%,-20.9%,-6.2%,-14.9
CCOC(=O)N/N=C(\C)c1ccccc1OC(F)F,-3.0%,5.8%,1.0%,-0.8%,12.8%,19.8
Fc1ccc(-n2cc(CNCCc3cccnc3)c(-c3ccccc3Cl)n2)cc1,23.1µM*,20.6µM*,u,-2.8%,14.6µM*,-76.2*
CCOc1ccc(NC(=O)CC2C(=O)N(c3ccc(C)cc3)C(=O)N2C2CCCCC2)cc1 (stereo not given),u,x,x,x,18.4µM*,x
COc1ccccc1CN1COc2ccc3c(oc(=O)c4ccccc43)c2C1,23.1µM*,x,x,x,u,x
Cc1ccc(C(=O)CCNc2ccccc2)o1,8.2µM*,17.9%,10.9%,-8.4%,u,-1.5
CCC(=O)N1CCc2cc(S(=O)(=O)NCCC(=O)N3CCN(c4cccc(C)c4)C(C)C3)ccc21 (stereo not given),9.2µM*,-21.2%,-1.0%,12.2%,20.6µM*,-3.3
Cc1c(C(=O)N(Cc2ccc(N(C)C)cc2)C2CCS(=O)(=O)C2)oc2ccccc12 (stereo not given),u,14.7%,-20.3%,3.1%,29.1µM*,-5.9
O=C(CSC1=NNC(c2ccccn2)S1)Nc1ccccc1 (stereo not given),1.84µM*,u,u,u,2.06µM*,184.1
O=c1c2c(nc3c(-c4ccc(Cl)cc4)c[nH]n13)CCCC2,3.98µM*,u,7.08µM*,-10.5%,3.55µM*,45.5
O=C(NCC1CCC2(CCN(Cc3ccccc3O)CC2)O1)C1CCCO1 (stereo not given),-11.2%,x,x,x,-5.5%[9.04 µM],x
O=S(=O)(Nc1ccccc1O)c1ccc(Cl)nc1,13.1%,1.8%,3.0%,5.3%,-11.6%,30.2
SMILES,DT40 TDP1 no CPT,HT1080-NT tox,HT1080 IDH1KD tx,uPA surface inh,TDP1 cell CPT,IL1B secr inh
CCOc1ccc(CCN2C(=O)C(=O)N([C@@H](Cc3ccc(O)cc3)CN3CCC[C@H]3CN3C(=O)C(=O)NC[C@@H]3Cc3ccccc3)C[C@@H]2Cc2ccc(O)cc2)cc1,u,-11.5%,-20.2%,x,u,-51.9*
COc1ccc(NC(=O)COC(=O)Cn2cnc3ccccc32)cc1,-10.6%,-2.5%,-1.0%,1.7%,-17.6%,0.0
O=C(COC(=O)c1ccccc1C(=O)c1ccc(Cl)c([N+](=O)[O-])c1)NC1CCCCCC1,23.1µM*,8.91µM*,3.16µM*,x,u,-107.4*
CCOC(=O)c1c(CN2CCN(C)CC2)n(C)c2cc(Br)c(OC)cc12,u,u,u,x,u,-19.2
CCOc1ccc(/C=C/c2nc(C#N)c(Nc3ccc(OC)cc3)o2)cc1,16.4µM*,x,x,x,20.6µM*,x
CCOC(=O)Cc1csc(NS(=O)(=O)c2ccc3c4c(cccc24)C(=O)N3CC)n1,-12.8%,2.1%,u,-4.2%,-2.5%,12.1
COc1ccc(OC)c2[nH]c(=O)c(CCNS(=O)(=O)c3ccc(F)cc3)cc12,-16.7%,9.4%,-0.5%,-1.7%,-1.3%,11.9
O=C(Cn1cnc2c(oc3ccccc32)c1=O)Nc1ccc(F)cc1F,-14.6%,x,x,x,-15.6%,x
COc1ccc(-c2cn(CC[C@@H]3CC[C@H](NC(=O)Cc4ccccn4)[C@@H](CO)O3)nn2)cc1,-7.0%,0.0%,17.4%,x,-5.9%,-16.8
CCC(C)NC(=O)C1=CC(c2ccc3c(c2)OCO3)=NS(=O)(=O)N1C (stereo not given),-13.2%,x,x,x,7.9%,x
COc1ccc(C)cc1N(C(=O)c1ccco1)C(C(=O)NC1CCCC1)c1cc(OC)c(OC)c(OC)c1 (stereo not given),u,12.7%,-13.4%,-2.1%,6.6%,-2.5
COc1cc(/C=C/C(=O)OCN2C(=O)c3ccccc3C2=O)ccc1OC(F)F,1.7%,10.5%,20.4%,-4.9%,-17.6%,i
O=C(O)c1c(Cl)c(Cl)c(Cl)c(Cl)c1C(=O)OCC1CCCO1 (stereo not given),11.6%,3.0%,-0.7%,x,5.9%,13.4
Cc1c(C(=O)Nc2ccccc2)cn2c(nc3ccccc32)c1C#N,u,-7.7%,-24.6%,4.4%,u,-3.1
COCOCCn1cc(CN2CCS(=O)(=O)N(Cc3ccc(-c4ccc(C)cc4)cc3)C(C(C)C)C2=O)nn1 (stereo not given),u,-2.2%,4.4%,x,u,2.5
